NPC1 prom act: qHTS Assay for NPC1 Promoter Activators; Huh7 NPC1 promoter luciferase reporter, 24 h; Potency, µM (series often up to 9.22 µM), actives largely listed as activators; 320,000 compounds, 2.4% hits; AID 485313, 2010; note: nearly all actives have a fitted effect of over 60% in size
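Stable NPC1-promoter luciferase Huh7 line; cpd (DMSO) 24 h, 37 °C, 5% CO2; Amplite luciferase reagent 10 min RT; luminescence readout. qHTS format.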
ELG1 genotoxic: qHTS screen for small molecules that induce genotoxicity in human embryonic kidney (HEK293T) cells expressing luciferase-tagged ELG1. Potency, µM (titrated, usually from 46 µM), usual class: activators. HEK293T ELG1-luciferase reporter, luminescence, 16 h. 330,000 compounds, 1.3% hits; note: nearly all actives have a fitted effect of over 60% in size
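Screening used a luciferase reporter fused to human ELG1 in HEK293T cells. Luminescence was read on a CCD plate imager after 16 hr exposure and 30 min ONE-Glo incubation.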
FLuc counter: qHTS profiling assay for firefly luciferase inhibitor/activator using purifed enzyme and Km concentrations of substrates (counterscreen for miR-21 project); AID 588342, 2011; Luciferin 4-monooxygenase (Photinus pyralis), P08659; purified FLuc, Km substrates, luminescence inhibition; 360,000 compounds, 6.9% hits; Potency, µM (highest dose often 57.5 µM), hits mostly inhibitors; note: nearly all actives have a fitted effect of over 55% in size
Target sequence (P08659 whole entry, looked up): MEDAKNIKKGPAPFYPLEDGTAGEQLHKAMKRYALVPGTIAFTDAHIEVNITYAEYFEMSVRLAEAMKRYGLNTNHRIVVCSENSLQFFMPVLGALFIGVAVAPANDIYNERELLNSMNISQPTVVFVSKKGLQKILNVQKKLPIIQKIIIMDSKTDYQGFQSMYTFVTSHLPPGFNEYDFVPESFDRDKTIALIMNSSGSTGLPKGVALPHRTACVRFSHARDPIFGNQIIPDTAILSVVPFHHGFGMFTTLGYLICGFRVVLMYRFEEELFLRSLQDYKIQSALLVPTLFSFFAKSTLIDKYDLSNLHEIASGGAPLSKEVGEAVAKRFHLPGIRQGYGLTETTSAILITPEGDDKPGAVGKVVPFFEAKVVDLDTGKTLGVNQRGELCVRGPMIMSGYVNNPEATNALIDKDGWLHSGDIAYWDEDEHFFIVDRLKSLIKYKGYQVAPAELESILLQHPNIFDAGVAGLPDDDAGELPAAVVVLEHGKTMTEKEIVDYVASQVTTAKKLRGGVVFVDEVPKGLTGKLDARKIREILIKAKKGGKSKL
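Purified P. pyralis luciferase, 10 nM final, with Km-level 10 uM D-luciferin and 10 uM ATP in 50 mM Tris acetate pH 7.5, 10 mM Mg acetate, 0.01% Tween-20, 0.05% BSA; 6-point qHTS titration about 60 µM downward; luminescence read.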
ELG1 repair inh: qHTS screen for small molecules that inhibit ELG1-dependent DNA repair in human embryonic kidney (HEK293T) cells expressing luciferase-tagged ELG1; HEK293T ELG1-luciferase reporter, luminescence, 16 h; DNA damage induced by 5-fluorouridine; Potency, µM (top dose mostly 46.1 µM), most hits filed as inhibitors; 330,000 compounds, 2.3% hits; AID 504467, 2011; note: nearly all actives have a fitted effect of over 55% in size
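In this reporter screen, reduction of luminescence relative to DMSO vehicle indicated activity. Compounds and 5-fluorouridine were added together to 2,000 cells per well, incubated for 16 hr at 37 °C, then developed with ONE-Glo.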
SMN2 splice up: qHTS Assay for Enhancers of SMN2 Splice Variant Expression. HEK293 SMN2-luciferase splicing reporter, luminescence, 30-36 h. Potency, µM (highest dose often 46.1 µM), actives largely listed as activators. 210,000 compounds, 2.8% hits; note: nearly all actives have a fitted effect of over 55% in size
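HEK293 cells carry an SMN2 […]–luciferase reporter in which exon 7 inclusion puts luciferase in frame. Cells were plated 10-12 h before compound addition, then incubated 30-36 h at 37C. ONE-Glo luminescence was read; sodium butyrate at 4.5 mM final served as control.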
Rab9 prom act: qHTS Assay for Rab9 Promoter Activators | Huh7 Rab9 promoter-luciferase reporter, luminescence, 24 h | 320,000 compounds, 2.8% hits | AID 485297, 2010 | Potency, µM (highest dose often 9.22 µM), usual class: activators; note: nearly all actives have a fitted effect of over 60% in size
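Huh7 cells stably carrying a Rab9 promoter-luciferase reporter, 1500 cells per well in OP-MEM I with 10% FBS, treated with compound 24 hours at 37C. Luciferase activity read by luminescence after 10 minutes with Amplite reagent.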
A number is an active result; i = inactive; ? = inconclusive; nt = not tested or not shown; [ ] = remark or other dose. Rows were chosen to be rich in hits. Some 9.2% of all compounds tested hit in one or more screens of this group. Calls come from the whole dose curve; as a rule, active = well fitted curve in the direction sought with a large enough effect; inconclusive = small, poorly fitted or top-dose-only effect, or another doubt; inactive = no such curve, though single readings can be large; an effect the other way counts as inactive or inconclusive.

SMILES	NPC1 prom act	ELG1 genotoxic	FLuc counter	ELG1 repair inh	SMN2 splice up	Rab9 prom act
CCOc1ccc2c(c1)S/C(=C\c1cccs1)C(=O)N2	?	?	9.5µM	?	nt	?
O=C(c1cc2c(=O)oc3ccccc3c2s1)N1CCN(c2cccc(Cl)c2)CC1	nt	nt	i	nt	i	nt
Cc1ccc2nc(-c3sc4nc(C)cc(C)c4c3N)[nH]c2c1	i	?	0.34µM	?	2.5µM	?
Cc1onc(-c2ccccc2Cl)c1C(=O)Nc1ccc(-c2cn3cccnc3n2)cc1	i	i	i	13µM	i	i
Cc1ccnc(Nc2nc(-c3ccc(Cl)cc3)cs2)c1	2.8µM	?	2.7µM	?	nt	2.8µM
CC1CCC(NC(=O)Cn2cc3c(n2)CCCC3)CC1 (configuration not stated)	?	7.31µM	?	?	i	?
O=C(CCS(=O)(=O)c1ccccc1)NC12CC3CC(CC(C3)C1)C2	3.16µM	9.2µM	12µM	?	?	3.55µM
CCOC(=O)C1CCN(C(=O)c2ccc3c(c2)NC(=O)/C(=C\c2ccc(C)cc2)S3)CC1	i	i	24µM	i	nt	i
Cc1ccc(-c2nn3c(C)nnc3s2)cc1NC(=O)c1ccc(-c2cccc(Cl)c2)o1	i	i	?	18.4µM	i	i
N#CCSc1ccc(-c2nc3ccccc3[nH]2)cn1	?	?	12µM	?	?	?
CC(=O)OC(C)C	nt	nt	nt	nt	i	nt
Oc1[nH]c(N=C2N=c3ccccc3=N2)c2ccccc12	3.16µM	6.51µM	1.35µM	?	nt	?
COCC(=O)N1CCC(Oc2ccc(C(=O)NCc3cc(C)no3)cc2)CC1	i	i	i	i	nt	i
CC(C)(C)n1ncc2c(=O)n(Cc3ccccc3Br)cnc21	i	i	?	i	nt	i
CCn1c(=O)sc2cc(NC(=O)c3cccc(OC)c3)ccc21	nt	nt	?	nt	i	nt
CCOC(=O)C1CCN(C(=O)CCCOc2ccccc2)CC1	?	?	9.5µM	?	i	?
COCCCN=C1NN=C(c2cc(C)n(Cc3ccco3)c2C)CS1	6.3µM	3.3µM	2.7µM	?	?	i
CC(C)c1ccc(NC(=O)COC(=O)CC2CCCC2)cc1	nt	i	nt	i	nt	nt
CCn1cnc2cc(NCc3ccc(N(C)C)cc3)ccc21	i	?	?	?	i	i
COc1cc(/C=N/NC(=O)CC2(C)OCCO2)cc(Br)c1O	i	i	i	i	i	i
COc1cccc(-n2nnc(-c3nc(-c4ccccc4F)no3)c2C)c1	nt	nt	2.39µM	nt	nt	nt
COc1ccc(/C=C(\C#N)C(=O)NCc2ccccc2)cc1	i	i	?	i	nt	i
COc1ccc(Cl)cc1-c1nc(-c2ccc(NC(=O)c3cccs3)cc2)no1	i	i	15µM	i	i	?
COc1cc(/C=N/Nc2ccccn2)ccc1O	i	9.2µM	6.01µM	?	nt	?
O=C(CN1CCCN(Cc2ccc(F)cc2)S1(=O)=O)NCc1ccccc1Cl	nt	nt	i	nt	nt	nt
SMILES	NPC1 prom act	ELG1 genotoxic	FLuc counter	ELG1 repair inh	SMN2 splice up	Rab9 prom act
CCC(C)(C)n1nnnc1C(c1cccnc1)N1CCN(c2cccc(C(F)(F)F)c2)CC1 (configuration not stated)	i	i	i	i	i	i
COC(=O)c1nn(-c2ccc3c(c2)OCO3)cc1O	?	?	11µM	?	?	i
Cc1ccc2c(c1)N=C(c1ccccc1)CC(C(Cl)Cl)=N2	?	?	8.5µM	?	nt	3.2µM
CCOc1ccc(Nc2nc(NCC3CCCO3)c3ccccc3n2)cc1 (configuration not stated)	i	i	?	7.3µM	i	i
Clc1ccccc1-c1nnc(-c2ccccc2Cl)o1	4µM	?	8.5µM	?	13µM	2.5µM
CC1=NN(C(N)=S)C(=O)C1N=Nc1ccccc1O (configuration not stated)	i	i	i	i	nt	i
Cc1nc2ccc(NC(=O)c3ccc(Cl)c(NC(=O)c4cccs4)c3)cc2s1	i	i	13µM	i	i	i
CCc1ccc(OCC2c3cc(OC)c(OC)cc3CCN2C(=S)NCCOC)cc1 (configuration not stated)	i	i	i	23µM	i	i
O=C(CSC1=NCCS1)Nc1ccc2ccccc2c1	i	i	17µM	?	nt	i
Cc1ccc2c(COC(=O)C34CC5CC(CC(C5)C3)C4)cc(=O)oc2c1	?	?	?	?	i	4µM
CCn1cc(S(=O)(=O)c2cccc(Cl)c2)c(=O)c2cc(F)c(N3CCN(C)CC3)cc21	nt	nt	i	nt	nt	nt
COc1cccc(C2CC(=O)Nc3cc(OC)c(OC)c(OC)c32)c1OC(C)C (configuration not stated)	nt	nt	i	nt	18µM	nt
O=C(Nc1ccc(Cl)cc1)N1CCC(c2ccccc2)C1 (configuration not stated)	1.6µM	?	3.8µM	?	13µM	1.1µM
N#C/C(=N\Nc1ccc(S(=O)(=O)N2CCCCC2)cc1)C(N)=S	i	i	i	?	i	i
COc1cccc(-c2cn3nc4c(nc3n2)CCCC4)c1	0.631µM	?	0.757µM	?	1.58µM	0.708µM
N#CCCC(CCC#N)(CCC#N)c1cc[n+](CCc2ccccn2)cc1	i	i	i	i	nt	i
O=C(Nc1ccc2c(c1)OCO2)N1CCN(c2ccccc2Cl)CC1	?	?	19µM	?	i	?
O=C(Nc1cccc(S(=O)(=O)N2CCCCC2)c1)c1ccc(OCC2CCCO2)cc1 (configuration not stated)	i	i	15µM	13µM	i	i
COc1cccc(NC(=O)c2sc3nc(C)c(C(=O)Nc4ccc(C)cc4C)c(-c4ccc(Br)cc4)c3c2N)c1	nt	nt	i	nt	13µM	nt
CCOc1ccc(NC(=O)Cn2nnc(C(=O)NCCc3ccc(OC)c(OC)c3)c2N)cc1	i	i	i	i	i	i
O=[N+]([O-])c1ccc(Cl)c(C[n+]2cccc3ccccc32)c1	i	i	i	i	nt	i
COc1cc(/C=N/NC(=O)CN2CCCCC2)ccc1OCc1ccc(Br)cc1	i	?	15µM	?	10µM	i
CCOC(=O)N1CCN(S(=O)(=O)c2ccc(C(=O)Nc3nc4ccccc4s3)cc2)CC1	i	i	i	i	i	i
Cc1cccc(NC(=O)c2n[nH]c([N+](=O)[O-])c2Br)c1C	0.79µM	?	3.8µM	?	10µM	1µM
COc1ccc(-n2ncc3c(NC4CCCC4)ncnc32)cc1	nt	nt	1.3µM	nt	nt	nt
O=[N+]([O-])c1cccc(-c2cn3ccccc3n2)c1	i	i	i	i	nt	i

Bioassay records (PubChem BioAssay)
